Inconclusive results are not listed. Where a call stands in place of a potency, no number is given. Activity calls are given as the source filed them. Calls follow the shape of the full dose curve.
Potency is read from the fitted curve at half-maximal effect.

The assay in a line: qHTS assay for small molecule disruptors of the mitochondrial membrane potential - cell viability (AID 720634). Also: nearly all actives have a fitted effect of over 20% in size. To be noted: HepG2 viability, ATP luminescence (CellTiter-Glo), 1 h; series mostly up to 83.2 µM. In short, it runs like this: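 Measuring cytotoxicity alongside mitochondrial potential, the screen quantified ATP by luminescence in HepG2 cells after 1 hr compound incubation and a 30 min room-temperature CellTiter-Glo step.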
In the case of `O=C1CSC2(CCN(CCCN3c4ccccc4Sc4ccc(Cl)cc43)CC2)N1`, the Potency entry is “inactive”.

Regarding `CC(C)[C@@H](C)/C=C/[C@@H](C)[C@H]1CC[C@H]2/C(=C/C=C3\C[C@@H](O)CC[C@@H]3C)CCC[C@]12C`, the Potency result was “inactive”.

Consider `CCCCC(C)(O)C/C=C/[C@H]1[C@H](O)CC(=O)[C@@H]1CCCCCCC(=O)OC` (some centres not stated), for which the Potency entry was “inactive”.

On to `CC(=O)Nc1ccc(NC(=S)NC(=O)c2ccc(C(C)(C)C)cc2)cc1`, for which the Potency result was “inactive”.

Turning to `CC1(C)S[C@@H]2[C@H](NC(=O)C3(N)CCCCC3)C(=O)N2[C@H]1C(=O)O`, the Potency result is “inactive”.

Take `CCCCCCCC(=O)CC[C@@H]1[C@@H](C/C=C\CCCC(=O)OC(C)C)[C@@H](O)C[C@H]1O`: the Potency was 26.6 µM (active).

On to `COc1ccc(C[C@H](C)NC[C@@H](O)c2ccc(O)c(NC=O)c2)cc1`, for which the Potency result is “inactive”.

In the case of `CO[C@@H]1[C@@H](O[C@@H]2O[C@H](C)[C@@H](O[C@H]3C[C@@](C)(O)[C@@H](OC(=O)CC(C)C)[C@H](C)O3)[C@H](N(C)C)[C@H]2O)[C@@H](CC=O)C[C@@H](C)C(=O)/C=C/C2OC2C[C@@H](C)OC(=O)C[C@H]1OC(C)=O` (some centres not stated), the Potency result was “inactive”.

Turning to `Cc1cc2nc3c(=O)[nH]c(=O)nc-3n(C[C@H](O)[C@H](O)[C@H](O)COP(=O)(O)OP(=O)(O)OC[C@H]3O[C@@H](n4cnc5c(N)ncnc54)[C@H](O)[C@@H]3O)c2cc1C`, the Potency result was “inactive”.

On to `NC(=O)OC[C@@H]1[C@H](NC(=O)/C(=N\OCC(=O)O)c2csc(N)n2)C(=O)N1S(=O)(=O)O`, for which the Potency entry was “inactive”.

On to `CCCCCCCCCCCCOCCCN`, for which the Potency entry was “inactive”.

For the compound `O=C(O)C1CCCN1` (configuration not stated), the Potency result is “inactive”.

Values taken from PubChem BioAssay (Tox21).
